Assay [1] is described as follows: qHTS assay to identify small molecule antagonists of the glucocorticoid receptor (GR) signaling pathway - cell viability counter screen (AID 720693). Also: nearly all actives have a fitted effect of over 55% in size. In general terms: In qHTS, concentration-response curves come from the screen itself.
Assay [2] can be described thus: qHTS assay for identifying genotoxic compounds that show differential cytotoxicity against isogenic chicken DT40 cell lines with known DNA damage response pathways - wild type cell line (AID 743012). Also: nearly all actives have a fitted effect of over 60% in size. Also: potency is read from the fitted curve at half-maximal effect. In outline:
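Luminescent ATP viability signal (CellTiter-Glo, 30 min RT) recorded after wild type DT40 cells were incubated with compounds for 40 h at 37 C/5% CO2.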

A short description of assay [3]: qHTS assay for identifying genotoxic compounds that show differential cytotoxicity against isogenic chicken DT40 cell lines with known DNA damage response pathways - Rev3 mutant cell line (AID 743014). Also: nearly all actives have a fitted effect of over 55% in size. Also: potency is read from the fitted curve at half-maximal effect.
Assay [4] can be described thus: qHTS assay for identifying genotoxic compounds that show differential cytotoxicity against isogenic chicken DT40 cell lines with known DNA damage response pathways - Rad54/Ku70 mutant cell line (AID 743015). Also: nearly all actives have a fitted effect of over 60% in size. Also: potency is read from the fitted curve at half-maximal effect.
Assay [5] is described as follows: qHTS assay to identify small molecule antagonists of the androgen receptor (AR) signaling pathway - cell viability counter screen (AID 743033; also: nearly all actives have a fitted effect of over 45% in size).
Assay [6] in a line: qHTS assay to identify small molecule antagonists of the androgen receptor (AR) signaling pathway using the MDA cell line - cell viability counter screen (AID 743041; also: nearly all actives have a fitted effect of over 45% in size; also: potency is read from the fitted curve at half-maximal effect). In outline:
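Compound exposure lasted 16 h at 37C in MDA-kb2 AR-luc cells stimulated with R1881. Protease-based CellTiter-Fluor reagent was applied for the final 30 min and fluorescence measured.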

The target in assay [7] is Androgen receptor (Homo sapiens) (UniProt P10275). Description: qHTS assay to identify small molecule antagonists of the androgen receptor (AR) signaling pathway (AID 743035; active = well fitted inhibition curve with a large enough effect in the signal ratio in the repeat runs, not every such curve was filed as active; the % refers to the signal ratio). In outline:
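Quantitative HTS of the Tox21 10K library used HEK293 AR-UAS-bla cells stimulated with R1881 alongside compound for 16 h at 37C, followed by beta-lactamase FRET detection (LiveBLAzer B/G, 2 h, RT).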

For assay [8] the target is unchanged. Description: qHTS assay to identify small molecule agonists of the androgen receptor (AR) signaling pathway (AID 743036; active = well fitted activation curve with a large enough effect in the signal ratio in the repeat runs, with a control signal flat, not every such curve was filed as active; the % refers to the signal ratio). In outline: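 Fluorescence from a beta-lactamase FRET substrate served as read-out in AR-UAS-bla GripTite HEK293 cells. Cells were treated with DMSO-dissolved compounds for 16 h at 37C, then with LiveBLAzer B/G substrate for 2 h at room temperature.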

Assay [9] shares this target. Description: qHTS assay to identify small molecule agonists of the androgen receptor (AR) signaling pathway using the MDA cell line (AID 743040; also: nearly all actives have a fitted effect of over 20% in size; also: potency is read from the fitted curve at half-maximal effect). In outline:
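Testing was done with the MDA-kb2 AR-luc line, a human breast carcinoma stably transfected with MMTV-luciferase containing AR and GR response elements. Cells were exposed 16 h at 37C before ONE-Glo luminescence detection.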

The target is the same in assay [10]. The assay is described as follows: qHTS assay to identify small molecule antagonists of the androgen receptor (AR) signaling pathway using the MDA cell line (AID 743042; also: nearly all actives have a fitted effect of over 55% in size). In outline:
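MDA-kb2 breast carcinoma cells carrying MMTV-luciferase (AR/GR responsive) were co-treated with compounds and the agonist R1881 for 16 h at 37C. Inhibition read as ONE-Glo luminescence; CellTiter-Fluor fluorescence measured in parallel for cytotoxicity.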

Inconclusive results are not listed. The source made the active and inactive calls. Unless noted, calls follow the shape of the dose curve; as a rule, active = well fitted curve in the direction sought with a large enough effect in the repeat runs; inconclusive = weak or mixed curves; inactive = no such curve, though single readings can be large; an effect the other way counts as inactive or inconclusive.

Androgen receptor (Homo sapiens), sequence (P10275 whole entry, looked up): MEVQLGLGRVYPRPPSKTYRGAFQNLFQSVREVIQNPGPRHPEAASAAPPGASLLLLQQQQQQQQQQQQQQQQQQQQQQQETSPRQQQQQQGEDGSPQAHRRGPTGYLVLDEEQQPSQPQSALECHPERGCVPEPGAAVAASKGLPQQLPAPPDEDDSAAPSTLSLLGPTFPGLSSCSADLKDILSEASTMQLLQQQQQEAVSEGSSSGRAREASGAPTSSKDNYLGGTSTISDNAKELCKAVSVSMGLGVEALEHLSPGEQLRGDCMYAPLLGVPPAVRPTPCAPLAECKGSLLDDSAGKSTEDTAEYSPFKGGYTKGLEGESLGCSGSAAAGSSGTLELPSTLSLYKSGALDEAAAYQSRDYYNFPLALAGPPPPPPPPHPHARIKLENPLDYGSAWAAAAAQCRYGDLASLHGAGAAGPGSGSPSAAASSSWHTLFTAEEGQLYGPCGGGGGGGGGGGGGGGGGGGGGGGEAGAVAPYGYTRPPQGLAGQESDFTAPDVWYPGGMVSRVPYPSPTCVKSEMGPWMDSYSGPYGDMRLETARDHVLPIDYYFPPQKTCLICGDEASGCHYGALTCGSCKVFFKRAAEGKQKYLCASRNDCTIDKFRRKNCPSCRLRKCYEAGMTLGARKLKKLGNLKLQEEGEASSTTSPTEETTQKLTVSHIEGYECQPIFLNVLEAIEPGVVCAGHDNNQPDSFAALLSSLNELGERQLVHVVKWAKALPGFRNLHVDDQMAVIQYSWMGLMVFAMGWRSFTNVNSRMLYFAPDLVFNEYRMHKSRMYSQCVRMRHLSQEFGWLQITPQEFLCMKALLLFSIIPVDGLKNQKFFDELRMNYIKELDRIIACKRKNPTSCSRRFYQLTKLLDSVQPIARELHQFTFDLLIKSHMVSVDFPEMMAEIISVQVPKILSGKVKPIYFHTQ

Consider `CCOC(=O)[C@H](CCc1ccccc1)N[C@@H](C)C(=O)N1Cc2cc(OC)c(OC)cc2C[C@H]1C(=O)O`, for which the molecule was classed as inactive in assay [1] and in [5]. For the same molecule, the Potency result in assay [2], in [3], in [4] and in assay [6] was “inactive” throughout.
As for `Cc1ccc(C=O)s1`, the molecule was classed as inactive in [1] and in assay [5]. Moreover, the Potency entry in assay [2], in assay [3], in assay [4] and in [6] was “inactive” each time.
Consider `CC(C)(C)C1CCCCC1=O` (configuration not stated), for which the molecule was called inactive in assay [1] and in assay [5]. Further, the Potency result in assay [2], in [3], in assay [4] and in assay [6] was “inactive” each time.
`CC[C@H]1CC[C@H](NCc2cc3c(cc2OC)[C@H]2C[C@H]2C(=O)N3C)[C@H](c2ccccc2)N1`: the molecule was classed as inactive in [1] and in assay [5]. Further, the Potency in assay [2] is 6.86 µM (active); in assay [3], 4.86 µM (active); in assay [4] it was 4.86 µM (active); in assay [6], 68.6 µM (active).
On to `O=S(=O)(O)C(F)(F)F`, for which the molecule was called inactive in assay [1] and in assay [5]. The Potency entry in [2], in assay [3], in assay [4] and in assay [6] was “inactive” throughout.
For the molecule `CS(=O)(=O)c1ccc([C@@H](O)[C@@H](CF)NC(=O)C(Cl)Cl)cc1`, the call in assay [1] and in [5] was inactive. The Potency in assay [2] was 4.03 µM (active); in assay [3], 6.39 µM (active); in assay [4] it was 7.17 µM (active). Further, the Potency result in assay [6] is “inactive”.
Regarding `Cc1ccc(C)c(N)c1`, the molecule was called inactive in assay [1] and in assay [5]. The Potency result in [2], in [3], in assay [4] and in [6] was “inactive” in each case.
Consider `CCN(CCCc1ccccc1)CCCc1ccccc1`, for which the result in assay [1] and in assay [5] was inactive. Further, the Potency is 2.02 µM (active) in assay [2], 1.27 µM (active) in [3] and 2.27 µM (active) in assay [4]. Besides, the Potency result in assay [6] was “inactive”.
Take `NC/C=C/C(=O)O`: the result in assay [1] and in assay [5] was inactive. For the same molecule, the Potency result in assay [2], in assay [3], in [4] and in [6] was “inactive” each time.
For the molecule `COc1ccccc1OCC(O)COC(N)=O` (configuration not stated), the molecule was called inactive in [1] and in assay [5]. Also, the Potency entry in assay [2], in [3], in [4] and in assay [6] was “inactive” throughout.
Take `CCC1(C)NC(=O)NC1=O` (configuration not stated): the outcome in assay [1] and in assay [5] was inactive. In addition, the Potency entry in assay [2], in [3], in assay [4] and in [6] was “inactive” throughout.
`CNCCC(Oc1ccccc1OC)c1ccccc1` (configuration not stated): the molecule was called inactive in assay [1] and in [5]. In [2], the Potency was 26.6 µM (active). For the same molecule, the Potency result in assay [3], in assay [4] and in [6] was “inactive” throughout.
With `CCOc1ccccc1N`, the molecule was called inactive in assay [1] and in [5]. The Potency entry in assay [2], in assay [3], in assay [4] and in assay [6] was “inactive” throughout.
Turning to `O=C1CCCCCCCCCCC(=O)OCCO1`, the call in [1] was inactive. Besides, the Potency result in [2], in [3], in [4] and in assay [6] was “inactive” each time.
As for `FC(F)(F)C(F)(F)C(F)(F)C(F)(F)C(F)(F)C(F)(F)C(F)(F)C(F)(F)Br`, the outcome in assay [1] was inactive. Also, the Potency result in assay [2], in [3], in assay [4] and in assay [6] was “inactive” in each case.
In the case of `OCC(CBr)(CBr)CBr`, the outcome in assay [1] was inactive. The Potency result in assay [2], in assay [3], in [4] and in [6] was “inactive” throughout.
On to `CCC/C=C/CO`, for which, in assay [1], the result was inactive. For the same molecule, the Potency entry in assay [2], in [3], in assay [4] and in [6] was “inactive” throughout.
Turning to `Cc1c(-c2ccccc2)oc2c(C(=O)OCCN3CCCCC3)cccc2c1=O`, the result in [1] and in assay [5] was inactive. Also, the Potency result in [2], in assay [3], in assay [4] and in [6] was “inactive” throughout.
In the case of `CN1CCN(C2=Nc3cc(F)ccc3Cc3ccccc32)CC1`, the molecule was called inactive in assay [1], in assay [8] and in assay [10]. Moreover, the Potency in [2] was 11.9 µM (active); in assay [3] it was 8.41 µM (active); in [4], 23.7 µM (active). Further, the Potency result in assay [7], in assay [9] and in [6] was “inactive” throughout.
On to `COC(C)CCO` (configuration not stated), for which the result in assay [1], in [8] and in assay [10] was inactive. Moreover, the Potency result in [2], in assay [3], in assay [4], in [7], in [9] and in assay [6] was “inactive” throughout.
As for `Nc1cccc(S(=O)(=O)O)c1`, the result in [1], in [8] and in assay [10] was inactive. Further, the Potency result in [2], in assay [3], in assay [4], in [7], in assay [9] and in [6] was “inactive” in each case.
Regarding `CCNCCO`, the result in [1] was inactive. Besides, the Potency result in assay [2], in assay [3], in [4] and in assay [6] was “inactive” each time.
For `CCCN(CCC)C(=O)C(CCC(=O)O)NC(=O)c1ccccc1` (configuration not stated), the call in assay [1] and in assay [5] was inactive. The Potency result in assay [2], in assay [3], in assay [4] and in assay [6] was “inactive” each time.
In the case of `O=C(O)CN(CCN(CC(=O)O)CC(=O)O)CCN(CC(=O)O)CC(=O)O`, the molecule was classed as inactive in [1]. Besides, the Potency in assay [2] is 18.8 µM (active); in assay [3], 26.6 µM (active); in assay [4], 18.8 µM (active). In assay [6], the Potency result was “inactive”.
For `CC(C)=CCCC(C)CCOC=O` (configuration not stated), the molecule was called inactive in assay [1] and in assay [5]. In addition, the values for the Potency in assay [2], in [3] and in assay [4] were 48.6 µM (active), 27.3 µM (active) and 27.3 µM (active), respectively. In addition, the Potency entry in assay [6] was “inactive”.
As for `CCCCc1ccc2nc(NC(=O)OC)[nH]c2c1`, the outcome in assay [1] and in assay [10] was inactive. Besides, the Potency in [2] was 0.0569 µM (active); in [3], 0.0804 µM (active); in assay [4], 0.114 µM (active); in assay [9], 5.07 µM (active). Further, the Potency entry in assay [6] is “inactive”.
In the case of `O=C1CCCCC1C1CCCCC1` (configuration not stated), the molecule was classed as inactive in assay [1]. Further, the Potency result in assay [2], in assay [3], in [4] and in [6] was “inactive” each time.
Turning to `C[C@@H]1CN(c2c(F)c(F)c3c(=O)c(C(=O)O)cn(C4CC4)c3c2F)C[C@H](C)N1`, the call in [1] and in assay [10] was inactive. The Potency entry in assay [2], in [3], in assay [4], in assay [7] and in assay [6] was “inactive” in each case. The Potency in assay [9] is 26.6 µM (active).
Regarding `Cc1cc(S(=O)(=O)O)c(N)cc1Cl`, the call in assay [1], in assay [8] and in assay [10] was inactive. Also, the Potency entry in assay [2], in assay [3], in assay [4], in assay [7], in assay [9] and in assay [6] was “inactive” throughout.
As to `CC(CNC1CCCCC1)OC(=O)c1ccccc1` (configuration not stated), the call in assay [1] was inactive. Also, the Potency entry in assay [2], in [3], in [4] and in [6] was “inactive” in each case.

The values above are taken from PubChem BioAssay (Tox21).
